The results in this text go back to PubChem BioAssay (NCI).

About 83,000 compounds went through this panel and 20% of them were active in at least one assay; those are over-represented in the sample as a whole.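 Interpretation: 100, growth as untreated; towards 0, rising growth inhibition; 0, no net growth; 0 to -100, cell death. Compounds scoring below 10 were considered active.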 Values without a mark were called inactive. Active and inactive are the calls of the source.

Common to all, as to test: NCI-60 one-dose screen, 48 h (100 = growth as untreated, 0 = no growth, -100 = all killed)
One assay deals with K-562 leukemia. The conditions noted are these: 10 µM unless noted.
The next assay has as its system MALME-3M melanoma. The conditions noted are these: 10 µM unless noted.
The subject of the next assay is MDA-MB-231 breast. The conditions noted are these: 10 µM unless noted.
Another assay relates to RXF 393 renal. The conditions noted are these: 10 µM unless noted.
The next assay has as its system SF-268 CNS. The conditions noted are these: 10 µM unless noted.
In a further assay the test system is SF-295 CNS. The conditions noted are these: 10 µM unless noted.
A further assay has as its system SF-539 CNS. The conditions noted are these: 10 µM unless noted.
For another assay, the system named is UACC-257 melanoma. The conditions noted are these: 10 µM unless noted.
The test system of the next assay is M14 melanoma. The conditions noted are these: 10 µM unless noted.
The next assay has as its system HCT-15 colon. The conditions noted are these: 10 µM unless noted.
The subject of another assay is HT29 colon. The conditions noted are these: 10 µM unless noted.
Another assay deals with SNB-75 CNS. The conditions noted are these: 10 µM unless noted.
The test system of the next assay is SNB-19 CNS. The conditions noted are these: 10 µM unless noted.
The subject of the next assay is U251 CNS. The conditions noted are these: 10 µM unless noted.
Another assay relates to PC-3 prostate. The conditions noted are these: 10 µM unless noted.
Another assay relates to SK-MEL-5 melanoma. The conditions noted are these: 10 µM unless noted.
Another assay deals with UACC-62 melanoma. The conditions noted are these: 10 µM unless noted.
The test system of a further assay is LOX IMVI melanoma. The conditions noted are these: 10 µM unless noted.
Another assay relates to SK-MEL-28 melanoma. The conditions noted are these: 10 µM.
In another assay the test system is SK-MEL-2 melanoma. The conditions noted are these: 10 µM unless noted.

Consider `Clc1ccc(Nc2nnc(-c3ccc4c(c3)OCO4)o2)cc1`, for which the growth with K-562 leukemia was 62.4%; in the assay with MALME-3M melanoma, 99%; in the assay on MDA-MB-231 breast it was 108%; with RXF 393 renal, 130%; with SF-268 CNS it was 107%; with SF-295 CNS, 115%. Further, the growth is 104% in the assay with SF-539 CNS; 100% with UACC-257 melanoma; 102% in the assay with M14 melanoma; 95.8% with HCT-15 colon; 95% with HT29 colon; 121% in the assay on SNB-75 CNS. Moreover, the growth with SNB-19 CNS was 99%; in the assay on U251 CNS, 102%; with PC-3 prostate, 107%; with SK-MEL-5 melanoma it was 104%; with UACC-62 melanoma it was 88.9%; in the assay on LOX IMVI melanoma, 89.9%. The growth with SK-MEL-28 melanoma was 114%; with SK-MEL-2 melanoma it was 102%.
For `CC1(C)CC2(C)OC2C2(C1)N=NC(=Nc1ccccc1)O2` (stereo not given), the growth with K-562 leukemia is 19.5%; with MALME-3M melanoma, 57.1%; with MDA-MB-231 breast, 91.8%; with RXF 393 renal it was -1.33% (active); in the assay on SF-268 CNS, 83.3%; in the assay on SF-295 CNS, 65.6%. Further, the growth in the assay on SF-539 CNS was 83.7%; in the assay on UACC-257 melanoma, 64.2%; with M14 melanoma, 65.4%; with HCT-15 colon, 9.91% (active); in the assay with HT29 colon, 25.1%; in the assay with SNB-75 CNS, 84.8%. The growth is 86% with SNB-19 CNS; 84.4% in the assay on U251 CNS; 62.5% in the assay with PC-3 prostate; 61.5% with SK-MEL-5 melanoma; 73.1% in the assay on UACC-62 melanoma; -51.9% (active) in the assay with LOX IMVI melanoma. The growth was 70.3% in the assay with SK-MEL-28 melanoma and 76.6% with SK-MEL-2 melanoma.
For `CCOC(=O)C1(C(=O)OCC)N=C(c2ccccc2)C=C1c1ccccc1`, the growth with K-562 leukemia was 65.2%; in the assay on MALME-3M melanoma, 86.4%; in the assay with MDA-MB-231 breast it was 96.3%; in the assay on RXF 393 renal, 74.9%; in the assay with SF-268 CNS it was 92.6%; in the assay on SF-295 CNS it was 84.9%. The growth in the assay on SF-539 CNS is 94%; in the assay on UACC-257 melanoma it was 92.1%; in the assay on M14 melanoma, 90.5%; with HCT-15 colon, 96.5%; with HT29 colon it was 76.2%; in the assay on SNB-75 CNS it was 81.2%. Moreover, the growth was 95.4% in the assay on SNB-19 CNS; 83.3% in the assay on U251 CNS; 83.8% with PC-3 prostate; 90.1% with SK-MEL-5 melanoma; 82% in the assay on UACC-62 melanoma; 94.9% in the assay with LOX IMVI melanoma. Moreover, the values for the growth with SK-MEL-28 melanoma and with SK-MEL-2 melanoma were 105% and 82.8%, respectively.
On to `O=C(CSc1ccc2nnc(-c3cccc(F)c3)n2n1)Nc1ccc2c(c1)OCO2`, for which the growth with K-562 leukemia was 74.2%; in the assay with MALME-3M melanoma, 81%; in the assay on MDA-MB-231 breast it was 48.9%; with RXF 393 renal it was 98.5%; in the assay on SF-268 CNS, 51.3%; with SF-295 CNS, 91.6%. Further, the growth in the assay with SF-539 CNS is 84.3%; in the assay on UACC-257 melanoma, 94.8%; with M14 melanoma, 83.9%; in the assay with HCT-15 colon, 66.1%; in the assay with HT29 colon, 99.6%; with SNB-75 CNS, -22.3% (active). In addition, the growth in the assay with SNB-19 CNS was 100%; with U251 CNS it was 70.3%; with PC-3 prostate, 40.1%; with SK-MEL-5 melanoma, 86.1%; in the assay on UACC-62 melanoma, 83.2%; with LOX IMVI melanoma, 61.1%. The growth in the assay with SK-MEL-28 melanoma was 79.7%; in the assay with SK-MEL-2 melanoma, 92.6%.
In the case of `O=C1C(=O)c2c(ccc3ccccc23)-c2ccccc21`, the growth with K-562 leukemia was 8.29% (active); with MALME-3M melanoma it was -83.8% (active); with MDA-MB-231 breast, -7.61% (active); with RXF 393 renal, 22%; with SF-268 CNS it was 1.97% (active); in the assay on SF-295 CNS, 109%. For the same compound, the growth in the assay with SF-539 CNS was -53.5% (active); with UACC-257 melanoma, -37.4% (active); in the assay on M14 melanoma it was -44.6% (active); in the assay on HCT-15 colon, -27.6% (active); with HT29 colon, 61.5%; with SNB-75 CNS, 26.2%. In addition, the growth is 18.9% in the assay on SNB-19 CNS; 1.64% (active) in the assay with U251 CNS; 5.79% (active) with PC-3 prostate; -69.9% (active) in the assay on SK-MEL-5 melanoma; -25.2% (active) with UACC-62 melanoma; -33.2% (active) in the assay on LOX IMVI melanoma. Moreover, the values for the growth in the assay with SK-MEL-28 melanoma and with SK-MEL-2 melanoma were 3.64% (active) and -68.8% (active), respectively.
Consider `O=C1/C(=C\c2ccc[nH]2)c2ccccc2N1c1ccccc1`, for which the growth in the assay on K-562 leukemia was 90.9%; with MALME-3M melanoma, 103%; in the assay on MDA-MB-231 breast, 84.4%; in the assay on RXF 393 renal, 105%; in the assay on SF-268 CNS, 101%; in the assay on SF-295 CNS, 104%. For the same compound, the growth in the assay on SF-539 CNS was 94%; in the assay with UACC-257 melanoma, 110%; in the assay on M14 melanoma, 109%; in the assay on HCT-15 colon, 82.7%; in the assay with HT29 colon it was 105%; in the assay on SNB-75 CNS it was 84.7%. Also, the growth is 92.2% with SNB-19 CNS; 99.3% in the assay on U251 CNS; 90.9% in the assay on PC-3 prostate; 90.5% with SK-MEL-5 melanoma; 77% in the assay on UACC-62 melanoma; 96.4% in the assay with LOX IMVI melanoma. Moreover, the results for the growth in the assay on SK-MEL-28 melanoma and in the assay on SK-MEL-2 melanoma were 96.7% and 106%, respectively.
For the compound `COc1cc(C=C2C(=O)N(C)C(=O)N(C)C2=O)cc(CN2CCCCC2)c1O`, the growth in the assay with K-562 leukemia is 96.4%; in the assay on MALME-3M melanoma, 93.3%; in the assay on MDA-MB-231 breast, 98.1%; with RXF 393 renal, 116%; with SF-268 CNS, 94.1%; in the assay on SF-295 CNS, 104%. The growth is 100% in the assay on SF-539 CNS; 104% in the assay with UACC-257 melanoma; 102% in the assay with M14 melanoma; 104% with HCT-15 colon; 103% in the assay with HT29 colon; 89.8% in the assay on SNB-75 CNS. For the same compound, the growth with SNB-19 CNS was 92.6%; in the assay on U251 CNS, 99.6%; in the assay on PC-3 prostate it was 105%; in the assay on SK-MEL-5 melanoma, 100%; with UACC-62 melanoma, 96.8%; in the assay with LOX IMVI melanoma it was 98.7%. The growth in the assay with SK-MEL-28 melanoma and with SK-MEL-2 melanoma was 102% each time.
